Data as given in PubChem BioAssay (EPA / NIEHS).
Values joined by “and” are separate entries in the source; they are usually repeats but may differ in a detail not shown here. Equal values may be shown once. Active and inactive are the calls of the source. The calls were made as follows: active = hit-call score of the fitted dose curve at least 0.9, where 1 is the maximum; inactive = score below 0.9.

Read-out: not listed separately
Assay: BSK_3C_SRB: Viability Assessment in the BioMAP Diversity Plus: 3C Assay (AID 2283023);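 also: fitted both ways against DMSO so a hit may be signal rise or drop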
Settings: primary human endothelial cells (HUVEC)
Summary of the method: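 Overt cytotoxicity is gauged in parallel confluent HUVEC cultures by SRB total-protein staining at the time of biomarker measurement, 24 h after dosing. Gain or loss of signal is fitted versus DMSO.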

| Structure (SMILES) | outcome | AC50 |
| --- | --- | --- |
| O=C(c1ccccc1)c1ccccc1 | inactive | – |
| C=CC(=C)CC/C=C(\C)CCC=C(C)C | inactive | – |
| O=C1OC2(c3ccccc31)c1cc(I)c(O)c(I)c1Oc1c2cc(I)c(O)c1I | – | 12 µM (active) |
| COc1cc(OC)nc(NC(=O)NS(=O)(=O)Nc2ccccc2C(=O)N(C)C)n1 | inactive | – |
| Oc1c(Cl)cc(Cl)cc1Sc1cc(Cl)cc(Cl)c1O | – | 15.7 µM (active) and 13.3 µM (active) |

Read-out: not listed separately
Assay: BSK_3C_Vis: BioMAP Diversity Plus: 3C Assay for Morphology Visualization (AID 2283025);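 also: fitted both ways so gain or loss versus DMSO counts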;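 as to AC50: light microscopy image of cell morphology used as background control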
Settings: primary human endothelial cells (HUVEC)
Summary of the method: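 Human umbilical vein endothelial cell morphology was inspected by light microscopy 24 h after chemical dosing; scored bidirectionally relative to DMSO.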

| Structure (SMILES) | outcome | AC50 |
| --- | --- | --- |
| O=C(c1ccccc1)c1ccccc1 | inactive | – |
| C=CC(=C)CC/C=C(\C)CCC=C(C)C | inactive | – |
| CCCCCCCCCCCCOS(=O)(=O)O | inactive | – |
| O=C1OC2(c3ccccc31)c1cc(I)c(O)c(I)c1Oc1c2cc(I)c(O)c1I | – | 22.5 µM (active) |
| COc1cc(OC)nc(NC(=O)NS(=O)(=O)Nc2ccccc2C(=O)N(C)C)n1 | inactive | – |

Read-out: Pselectin, SELP (gene 6403)
Assay: BSK_4H_Pselectin: BioMAP Diversity Plus: 4H Assay for Pselectin Biomarker Activity (AID 2283026)
Settings: primary human endothelial cells (HUVEC); actives raise or lower the signal
Summary of the method: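 Primary human umbilical vein endothelial cells were treated 24 h, and cell-surface P-selectin was then quantified by ELISA. Bidirectional fit versus DMSO; cytotoxicity checked in parallel cultures by SRB total-protein staining.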

| Structure (SMILES) | outcome | AC50 |
| --- | --- | --- |
| O=C(c1ccccc1)c1ccccc1 | inactive | – |
| C=CC(=C)CC/C=C(\C)CCC=C(C)C | inactive | – |
| CCCCCCCCCCCCOS(=O)(=O)O | inactive | – |
| O=C1OC2(c3ccccc31)c1cc(I)c(O)c(I)c1Oc1c2cc(I)c(O)c1I | – | 12 µM (active) |
| COc1cc(OC)nc(NC(=O)NS(=O)(=O)Nc2ccccc2C(=O)N(C)C)n1 | inactive | – |
| Oc1c(Cl)cc(Cl)cc1Sc1cc(Cl)cc(Cl)c1O | – | 5.81 µM (active) and 4.28 µM (active) |

Read-out: not listed separately
Assay: BSK_4H_SRB: Viability Assessment in the BioMAP Diversity Plus: 4H Assay (AID 2283027);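 also: cells exposed to compound for 24 h before staining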;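 as to AC50: curves fitted both ways versus DMSO so AC50 may be loss or gain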
Settings: primary human endothelial cells (HUVEC)
Summary of the method: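 Human umbilical vein endothelial cells, 24 h after chemical dosing; total protein measured by 0.1% sulforhodamine B staining after 10% TCA fixation, read at 560 nm. Bidirectional fitting against DMSO.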

| Structure (SMILES) | outcome | AC50 |
| --- | --- | --- |
| C=CC(=C)CC/C=C(\C)CCC=C(C)C | inactive | – |
| CCCCCCCCCCCCOS(=O)(=O)O | inactive | – |
| O=C1OC2(c3ccccc31)c1cc(I)c(O)c(I)c1Oc1c2cc(I)c(O)c1I | inactive | – |
| COc1cc(OC)nc(NC(=O)NS(=O)(=O)Nc2ccccc2C(=O)N(C)C)n1 | inactive | – |
| Oc1c(Cl)cc(Cl)cc1Sc1cc(Cl)cc(Cl)c1O | – | 23.9 µM (active) and 23.7 µM (active) |

Read-out: not listed separately
Assay: BSK_BE3C_SRB: Viability Assessment in the BioMAP Diversity Plus: BE3C Assay (AID 2283028);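 as to AC50: fitted both ways so AC50 may mark signal gain or loss versus DMSO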
Settings: primary human bronchial epithelial cells
Summary of the method: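 SRB total-protein staining (0.1%, after TCA fixation) of chemically dosed human bronchial epithelial primary cells at 24 h; DMSO serves as the negative control for bidirectional curve fitting.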

| Structure (SMILES) | outcome | AC50 |
| --- | --- | --- |
| O=C(c1ccccc1)c1ccccc1 | inactive | – |
| C=CC(=C)CC/C=C(\C)CCC=C(C)C | inactive | – |
| CCCCCCCCCCCCOS(=O)(=O)O | – | 32.6 µM (active) |
| COc1cc(OC)nc(NC(=O)NS(=O)(=O)Nc2ccccc2C(=O)N(C)C)n1 | inactive | – |
| Oc1c(Cl)cc(Cl)cc1Sc1cc(Cl)cc(Cl)c1O | – | 5.25 µM (active) and 5.18 µM (active) |
